Common to all, as to experiment: NCI-60 one-dose screen, 48 h (100 = growth as untreated, 0 = no growth, -100 = all killed)
Conditions in all cases: 10 µM unless noted

Experiment [1] relates to NCI-H23 lung.
Experiment [2] relates to NCI-H226 lung.
Experiment [3] has as its system NCI-H322M lung.
Experiment [4] has as its system HOP-62 NSCLC.
Experiment [5] relates to NCI-H460 lung.
In experiment [6] the test system is HOP-92 NSCLC.
Experiment [7] has as its system NCI-H522 lung.
For experiment [8], the system named is A549/ATCC NSCLC.
In experiment [9] the test system is 786-0 renal.
Experiment [10] relates to COLO 205 colon.
In experiment [11] the test system is DU-145 prostate.
The test system of experiment [12] is K-562 leukemia.
In experiment [13] the test system is MALME-3M melanoma.
The test system of experiment [14] is MDA-MB-231 breast.
The test system of experiment [15] is RXF 393 renal.
Experiment [16] has as its system SF-268 CNS.
The test system of experiment [17] is SF-295 CNS.
In experiment [18] the test system is SF-539 CNS.
For experiment [19], the system named is UACC-257 melanoma.
Experiment [20] relates to M14 melanoma.

Molecules are shown by their SMILES. About 83,000 compounds went through this panel and 20% of them were active in at least one assay; those are over-represented in the sample as a whole.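 Single-dose data. Exposure time 48 hours. Values below 10 considered active.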 Values without a mark were called inactive. The source made the active and inactive calls.

Regarding `Cc1cc(Nc2ncnc3ccc(NC4=NC(C)(C)CO4)cc23)ccc1Oc1ccn2ncnc2c1`, the growth in experiment [1] was 35.6%; in experiment [2], 47%; in experiment [3], 5.34% (active); in experiment [4], 22.3%; in experiment [5] it was 26.9%; in [6], 9.05% (active). The growth was 6.43% (active) in experiment [7]; 20.7% in [8]; 29.7% in [9]; -60.7% (active) in experiment [10]; 35.2% in experiment [11]; 10% in experiment [12]. The growth is -8.78% (active) in experiment [13]; -4.62% (active) in experiment [14]; 0.527% (active) in experiment [15]; 41.8% in [16]; 52.7% in experiment [17]; 30.4% in experiment [18]. Further, the growth was 4.04% (active) in experiment [19] and 8.95% (active) in experiment [20].

Regarding `CCOc1ccc(N=C(C)Nc2ccc(OCC)cc2)cc1`, the growth was 102% in experiment [1]; 110% in [2]; 124% in experiment [3]; 109% in [4]; 102% in [5]; 81.9% in [6]. Further, the growth was 128% in experiment [7]; 95.3% in experiment [8]; 104% in experiment [9]; 102% in [10]; 114% in experiment [11]; 99.6% in experiment [12]. The growth was 117% in experiment [13]; 118% in experiment [14]; 113% in [15]; 88.8% in experiment [16]; 107% in experiment [17]; 118% in experiment [18]. Moreover, the growth was 104% in experiment [19] and 101% in experiment [20].

Regarding `COc1cc2c(cc1O)c(=O)n(CCN(C)C)c1c3cc4c(cc3ncc21)OCO4`, the growth in [1] was -19.1% (active); in experiment [2], -48.7% (active); in [3] it was -5.9% (active); in experiment [4], -4.35% (active); in experiment [5], -14.8% (active); in experiment [6], -16.6% (active). Moreover, the growth in experiment [7] is -37% (active); in experiment [8] it was -56% (active); in [9] it was -54.5% (active); in experiment [10], 45.9%; in experiment [11], -10.9% (active); in [12] it was 2.47% (active). Also, the growth in experiment [13] was -57.6% (active); in experiment [14], -5.67% (active); in [15], -51% (active); in experiment [16], 3.41% (active); in experiment [17] it was -5.78% (active); in experiment [18], -35.5% (active). Moreover, the figures for the growth in experiment [19] and in [20] were -47.6% (active) and -23.3% (active), respectively.

`C#Cc1cccc(Nc2ncnc3cc4c(cc23)OCCOCCOCCO4)c1`: the growth was 80.5% in experiment [1]; 71.3% in experiment [2]; 1.86% (active) in [3]; 56.1% in experiment [4]; 76.6% in [5]; 49.4% in experiment [6]. In addition, the growth in experiment [7] is 0.957% (active); in experiment [8], 42.7%; in [9], 51.7%; in experiment [10], 86.8%; in [11] it was 47.8%; in experiment [12], 36.2%. In addition, the growth was 84.8% in experiment [13]; 67.4% in experiment [14]; 40.7% in [15]; 51.6% in experiment [16]; 39.6% in experiment [17]; 80.5% in experiment [18]. The growth is 38.9% in experiment [19] and 49.2% in [20].

Take `Cc1cccc(C)c1N1C(c2ccccc2)=NNC12C=CC(=O)c1c(O)cccc12` (stereo not given): the growth in [1] was 30.6%; in [2], 94.6%; in experiment [3], 99.3%; in experiment [4] it was 39.4%; in experiment [5] it was 98.2%; in experiment [6], 115%. Moreover, the growth in experiment [7] was 54.6%; in [8], 62.4%; in experiment [9] it was 105%; in experiment [10], 97.7%; in [11] it was 93.7%; in experiment [12] it was 46.5%. Also, the growth is 62.7% in experiment [13]; 91.9% in experiment [14]; 105% in experiment [15]; 84.3% in experiment [16]; 61.3% in experiment [17]; 67.1% in [18]. Further, the growth was 58.5% in [19] and 54.2% in experiment [20].

For the molecule `O=C(CNc1nnc(-c2ccc(Cl)cc2)o1)Nc1ccc(-c2nc3ccccc3s2)cc1`, the growth is 88.7% in experiment [1]; 82.9% in experiment [2]; 95.1% in experiment [3]; 107% in experiment [4]; 99.7% in [5]; 87.9% in experiment [6]. Besides, the growth in experiment [7] was 77.1%; in experiment [8], 95.8%; in experiment [9], 101%; in experiment [10], 104%; in experiment [11], 98.5%; in experiment [12], 85.6%. The growth in experiment [13] was 88.7%; in experiment [14], 98.8%; in [15] it was 100%; in experiment [16] it was 77.3%; in experiment [17], 102%; in experiment [18] it was 97%. The values for the growth in experiment [19] and in experiment [20] were 103% and 102%, respectively.

`O=C(O)C1(Cc2cccc(Nc3nccs3)n2)CCC(Oc2cccc(Cl)c2F)CC1` (stereo not given): the growth was 66% in experiment [1]; 82.8% in experiment [2]; 76.4% in [3]; 49.8% in experiment [4]; 15.2% in experiment [5]; 102% in experiment [6]. Further, the growth in [7] is -3.77% (active); in experiment [8], 41.9%; in experiment [9], 75%; in [10], 59.5%; in experiment [11], 70.2%; in experiment [12], 33.9%. In addition, the growth in [13] is 77.5%; in experiment [14], 77.5%; in [15], 82.1%; in [16], 61.6%; in experiment [17], 71.5%; in [18], 89.2%. For the same molecule, the growth in [19] is 49.6%; in experiment [20], 58%.

Consider `CCc1nc(C(N)=O)c(Nc2ccc(N3CCC(N4CCN(C)CC4)CC3)c(OC)c2)nc1NC1CCOCC1`, for which the growth was 32.5% in experiment [1]; 38.2% in experiment [2]; 43.3% in [3]; 16.9% in experiment [4]; 17.2% in experiment [5]; -25.2% (active) in [6]. The growth in experiment [7] was 1.52% (active); in experiment [8], 12.4%; in [9], 10.2%; in [10] it was -46.5% (active); in experiment [11], 45.1%; in experiment [12], 16.1%. Further, the growth in experiment [13] was 52.4%; in experiment [14] it was 20.3%; in experiment [15], -92.9% (active); in [16], 38.3%; in [17] it was 12.8%; in [18], -78.3% (active). The values for the growth in [19] and in experiment [20] were 40.5% and 15.2%, respectively.

The values are drawn from PubChem BioAssay (NCI).
